# “And” between values parts separate entries of the source, which are not always exact repeats. Identical values can stand only once. Where a structure was tested more than once in an assay, its records may differ in their call. The source made the active and inactive calls. A call without a number means that no potency is given here. Unless noted, calls come from the whole dose curve; as a rule, active = well fitted curve in the direction sought with a large enough effect in the repeat runs; inconclusive = weak or mixed curves; inactive = no such curve, though single readings can be large; an effect the other way counts as inactive or inconclusive.
# Key:
# [1] = qHTS assay to identify small molecule antagonists of the thyroid receptor (TR) signaling pathway - cell viability counter screen (AID 743064); note: nearly all actives have a fitted effect of over 50% in size
# How it was run: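 Rat GH3 pituitary tumor cells stably expressing two TR response elements driving luciferase were plated, rested 4 h, then dosed with library compounds and T3 (1 nM final). After 23.5 h at 37 °C, CellTiter-Fluor was added for 30 min and fluorescence recorded.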
# [2] = qHTS assay to identify small molecule antagonists of the thyroid receptor (TR) signaling pathway (AID 743065); note: nearly all actives have a fitted effect of over 55% in size
# How it was run: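 GH3.TRE-Luc rat pituitary cells (two TREs driving luciferase) were dosed with compound, then stimulated with 1 nM T3 (final) for 23.5 h at 37 C. ONE-Glo luminescence was the read-out, with CellTiter-Fluor fluorescence as the cytotoxicity counter-screen.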
# [3] = system: thyroid hormone receptor (rat, GH3 cells); assay: qHTS assay to identify small molecule agonists of the thyroid receptor (TR) signaling pathway (AID 743066; calls by dose curve)
# [4] = target: Estrogen receptor (Homo sapiens) (UniProt P03372); assay: qHTS assay to identify small molecule antagonists of the estrogen receptor alpha (ER-alpha) signaling pathway (AID 743069; active = well fitted curve in the direction sought with a large enough effect in the signal ratio in the repeat runs, not every such curve was filed as active; inconclusive = weak or mixed curves, or effect the other way; inactive = no such curve, though single readings can be large or run the other way; the % refers to the signal ratio)
# Estrogen receptor (Homo sapiens), sequence (P03372 whole entry, looked up): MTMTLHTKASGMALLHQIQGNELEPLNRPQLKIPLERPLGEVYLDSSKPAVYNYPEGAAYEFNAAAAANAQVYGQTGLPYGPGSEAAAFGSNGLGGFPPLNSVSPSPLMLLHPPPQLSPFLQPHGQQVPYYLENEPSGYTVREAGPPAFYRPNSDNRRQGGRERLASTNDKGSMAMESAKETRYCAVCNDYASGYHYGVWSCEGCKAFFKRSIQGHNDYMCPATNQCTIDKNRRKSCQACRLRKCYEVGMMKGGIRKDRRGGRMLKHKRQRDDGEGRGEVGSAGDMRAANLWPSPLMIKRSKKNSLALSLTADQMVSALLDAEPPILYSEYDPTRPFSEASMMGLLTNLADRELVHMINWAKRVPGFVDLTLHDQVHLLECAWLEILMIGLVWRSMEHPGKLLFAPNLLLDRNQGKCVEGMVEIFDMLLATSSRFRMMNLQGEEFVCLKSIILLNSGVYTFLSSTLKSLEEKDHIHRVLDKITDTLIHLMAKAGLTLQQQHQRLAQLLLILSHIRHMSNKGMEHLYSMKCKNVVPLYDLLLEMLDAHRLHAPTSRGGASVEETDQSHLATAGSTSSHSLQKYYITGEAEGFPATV
# How it was run: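 In this cell-based reporter format, GripTite HEK293 cells harbouring ER-alpha-UAS-bla were grown overnight with 2% charcoal-stripped FBS, dosed with DMSO-dissolved compounds, then challenged with 17beta-estradiol. After 18 hr at 37C, beta-lactamase activity was detected by FRET fluorescence.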
# [5] = qHTS assay to identify small molecule antagonists of the estrogen receptor alpha (ER-alpha) signaling pathway - cell viability counter screen (AID 743074; calls by dose curve; note: nearly all actives have a fitted effect of over 45% in size)
# [6] = target: Estrogen receptor (Homo sapiens) (UniProt P03372); assay: qHTS assay to identify small molecule agonists of the estrogen receptor alpha (ER-alpha) signaling pathway (AID 743075; calls by dose curve; note: potency is the fitted concentration of half-maximal effect)
# [7] = target: Estrogen receptor (Homo sapiens) (UniProt P03372); assay: qHTS assay to identify small molecule agonists of the estrogen receptor alpha (ER-alpha) signaling pathway using the BG1 cell line (AID 743079); conditions: BG1Luc4E2 cells, ERE-luciferase agonist, 22 h; activation: at 70.3 µM (top of the series) unless noted; note: nearly all actives have a fitted effect of over 20% in size; note: potency is the fitted concentration of half-maximal effect
# [8] = qHTS assay to identify small molecule antagonists of the estrogen receptor alpha (ER-alpha) signaling pathway using the BG1 cell line (AID 743080; calls by dose curve;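 note: BG1 cells stimulated with 17beta-estradiol alongside compound; nearly all actives have a fitted effect of over 25% in size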)
# How it was run: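 After 5 days in phenol-red-free 10% charcoal-stripped FBS medium, BG1-Luc-4E2 cells were seeded, left 24 h at 37 C, co-treated with compounds and 17beta-estradiol for 21.5 h, then assayed for viability and luciferase.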
# [9] = qHTS assay to identify small molecule antagonists of the estrogen receptor alpha (ER-alpha) signaling pathway using the BG1 cell line - cell viability counter screen (AID 743081);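 note: compound given together with 17beta-estradiol as the ER stimulus; nearly all actives have a fitted effect of over 45% in size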; note: potency is the fitted concentration of half-maximal effect
# Aromatase (Homo sapiens) = Aromatase (Homo sapiens) (UniProt P11511); assay: qHTS assay to identify aromatase inhibitors (AID 743083); note: nearly all actives have a fitted effect of over 55% in size
# Aromatase (Homo sapiens), sequence (P11511 whole entry, looked up): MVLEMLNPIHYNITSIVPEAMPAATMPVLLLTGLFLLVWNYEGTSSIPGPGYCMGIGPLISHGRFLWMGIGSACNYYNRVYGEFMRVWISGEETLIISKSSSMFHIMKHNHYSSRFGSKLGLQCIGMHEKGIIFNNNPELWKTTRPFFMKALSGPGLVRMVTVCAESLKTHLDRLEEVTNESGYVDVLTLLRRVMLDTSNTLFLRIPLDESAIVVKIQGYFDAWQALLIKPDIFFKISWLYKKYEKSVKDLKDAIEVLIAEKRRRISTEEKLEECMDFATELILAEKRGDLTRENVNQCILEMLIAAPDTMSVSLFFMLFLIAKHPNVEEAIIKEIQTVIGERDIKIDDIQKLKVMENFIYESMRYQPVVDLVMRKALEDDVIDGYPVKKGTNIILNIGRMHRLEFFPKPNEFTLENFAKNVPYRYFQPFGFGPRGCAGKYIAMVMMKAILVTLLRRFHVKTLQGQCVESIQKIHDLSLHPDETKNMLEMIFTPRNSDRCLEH
# [10] = qHTS assay to identify aromatase inhibitors - cell viability counter screen (AID 743084);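 note: cells stimulated with testosterone during compound exposure; nearly all actives have a fitted effect of over 55% in size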
# [11] = target: Aryl hydrocarbon receptor (Homo sapiens) (UniProt P35869); assay: qHTS assay to identify small molecule that activate the aryl hydrocarbon receptor (AhR) signaling pathway (AID 743085); note: nearly all actives have a fitted effect of over 15% in size; note: potency is the fitted concentration of half-maximal effect;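 for activation: HG2L7.5c1 human HepG2 liver cells with stably integrated DRE-driven firefly reporter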
# Aryl hydrocarbon receptor (Homo sapiens), sequence (P35869 whole entry, looked up): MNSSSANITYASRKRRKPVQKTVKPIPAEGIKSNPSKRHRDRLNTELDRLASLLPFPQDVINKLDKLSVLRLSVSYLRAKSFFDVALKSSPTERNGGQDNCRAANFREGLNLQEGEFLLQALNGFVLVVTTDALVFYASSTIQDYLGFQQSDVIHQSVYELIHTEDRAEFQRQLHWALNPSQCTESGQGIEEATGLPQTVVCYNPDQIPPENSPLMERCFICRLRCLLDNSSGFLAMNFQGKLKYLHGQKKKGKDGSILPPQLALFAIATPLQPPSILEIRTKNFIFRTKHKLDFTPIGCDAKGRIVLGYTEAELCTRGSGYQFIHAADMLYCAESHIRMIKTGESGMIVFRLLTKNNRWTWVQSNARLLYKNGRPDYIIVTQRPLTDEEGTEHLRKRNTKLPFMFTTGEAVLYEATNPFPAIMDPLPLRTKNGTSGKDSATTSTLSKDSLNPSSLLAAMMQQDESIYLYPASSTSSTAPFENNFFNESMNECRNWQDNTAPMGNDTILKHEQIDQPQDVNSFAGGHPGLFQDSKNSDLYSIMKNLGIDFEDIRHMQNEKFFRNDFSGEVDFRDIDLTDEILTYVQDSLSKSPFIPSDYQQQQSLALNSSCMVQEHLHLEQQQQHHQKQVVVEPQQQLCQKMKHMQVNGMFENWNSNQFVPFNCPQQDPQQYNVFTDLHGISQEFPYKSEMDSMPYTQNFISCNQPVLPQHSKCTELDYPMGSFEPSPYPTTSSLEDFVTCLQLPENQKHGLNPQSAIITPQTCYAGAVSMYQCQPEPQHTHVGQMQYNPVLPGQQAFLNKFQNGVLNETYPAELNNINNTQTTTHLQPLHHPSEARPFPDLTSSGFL
# How it was run: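 Compounds were tested in HepG2 hepatocellular carcinoma cells harbouring a stably integrated luciferase gene under control of 20 DREs. Increased reporter signal after 24 h treatment at 37C was taken as AhR activation.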
# [12] = qHTS assay to identify small molecule that activate the aryl hydrocarbon receptor (AhR) signaling pathway - cell viability counter screen (AID 743086);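 note: HepG2 liver cells carrying the AhR DRE luciferase reporter; nearly all actives have a fitted effect of over 45% in size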
# How it was run: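 HepG2-AhR-luc (HG2L7.5c1) cells, 4000/well, treated 24 h at 37 C with compound; viability measured as CellTiter-Fluor fluorescence after 30 min in the same wells as the luciferase read.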
# [13] = target: Peroxisome proliferator-activated receptor gamma (Homo sapiens) (UniProt P37231); assay: qHTS assay to identify small molecule agonists of the peroxisome proliferator-activated receptor gamma (PPARg) signaling pathway (AID 743094; active = well fitted activation curve with a large enough effect in the signal ratio in the repeat runs, not every such curve was filed as active; inconclusive = weak or mixed curves, or effect the other way; inactive = no such curve, though single readings can be large or run the other way; the % refers to the signal ratio)
# Peroxisome proliferator-activated receptor gamma (Homo sapiens), sequence (P37231 whole entry, looked up): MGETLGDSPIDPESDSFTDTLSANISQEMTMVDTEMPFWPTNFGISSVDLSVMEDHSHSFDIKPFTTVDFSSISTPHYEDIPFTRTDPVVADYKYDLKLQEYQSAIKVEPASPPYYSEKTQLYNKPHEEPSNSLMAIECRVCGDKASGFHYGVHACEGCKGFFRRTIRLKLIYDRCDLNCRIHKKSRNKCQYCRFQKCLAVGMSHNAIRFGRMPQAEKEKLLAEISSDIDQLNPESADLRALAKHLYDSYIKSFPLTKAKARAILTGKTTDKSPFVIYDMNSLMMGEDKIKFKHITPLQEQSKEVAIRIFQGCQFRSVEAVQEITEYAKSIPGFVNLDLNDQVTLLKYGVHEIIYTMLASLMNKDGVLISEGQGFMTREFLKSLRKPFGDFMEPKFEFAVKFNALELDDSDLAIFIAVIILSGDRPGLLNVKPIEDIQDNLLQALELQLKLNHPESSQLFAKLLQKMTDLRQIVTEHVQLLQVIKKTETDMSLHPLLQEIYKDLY
# How it was run: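 Reporter activation was scored by fluorescence of cleaved LiveBLAzer B/G substrate (1 h, room temperature) in PPARg-bla HEK293H cells previously treated 17 h at 37C with DMSO-dissolved compounds.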
# [14] = target: Peroxisome proliferator-activated receptor gamma (Homo sapiens) (UniProt P37231); assay: qHTS assay to identify small molecule antagonists of the peroxisome proliferator-activated receptor gamma (PPARg) signaling pathway (AID 743191; calls by dose curve; note: nearly all actives have a fitted effect of over 30% in size)
# How it was run: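 GeneBLAzer PPARg UAS-bla HEK293H cells, 5 h post-plating, exposed to compounds 17 h at 37C. LiveBLAzer B/G FRET substrate added for 1 h at room temperature; beta-lactamase reporter read by fluorescence intensity.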
# [15] = qHTS assay to identify small molecule antagonists of the peroxisome proliferator-activated receptor gamma (PPARg) signaling pathway - cell viability counter screen (AID 743194); conditions: Potency: co-treated with 50 nM rosiglitazone unless noted; note: nearly all actives have a fitted effect of over 55% in size
# How it was run: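 Cytotoxicity counter screen in PPARg-bla HEK293H cells, same wells as reporter assay. Compounds plus 50 nM rosiglitazone (final) for 17 h at 37 C, then viability read by CellTiter-Glo luminescence.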
# [16] = qHTS assay for small molecule agonists of the antioxidant response element (ARE) signaling pathway (AID 743202; active = well fitted activation curve with a large enough effect in the signal ratio in the repeat runs, not every such curve was filed as active; inconclusive = weak or mixed curves, or effect the other way; inactive = no such curve, though single readings can be large or run the other way; the % refers to the signal ratio)
# How it was run: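 HepG2 ARE-bla cells; 16 h treatment at 37 C; FRET-based beta-lactamase fluorescence read after 2 h substrate incubation at room temperature.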
# [17] = qHTS assay for small molecule agonists of the antioxidant response element (ARE) signaling pathway - cell viability counter screen (AID 743203; calls by dose curve; note: nearly all actives have a fitted effect of over 55% in size)
# How it was run: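 Viability counter screen: stably transfected ARE-bla HepG2 line, 16 hrs compound exposure at 37C/5% CO2, ATP-based CellTiter-Glo luminescence measured in the reporter wells.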
# [18] = qHTS assay for small molecule activators of the heat shock response signaling pathway - cell viability counter screen (AID 743209); note: nearly all actives have a fitted effect of over 50% in size
# How it was run: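 Viability of HSE-bla HeLa cells is measured with CellTiter-Glo in the wells already used for the reporter read. Compound exposure lasts 5 h at 37 C, and luminescence is read after 30 min at room temperature.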
# [19] = qHTS assay for small molecule activators of the heat shock response signaling pathway (AID 743210; active = well fitted activation curve with a large enough effect in the signal ratio in the repeat runs, with a control signal flat, not every such curve was filed as active; inconclusive = weak or mixed curves; the % refers to the signal ratio;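 note: HeLa cells with beta-lactamase reporter driven by heat shock elements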)
# How it was run: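 Following overnight attachment, HSE-bla HeLa cells received test compounds for 5 h at 37 C; beta-lactamase activity was then detected via FRET substrate fluorescence.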
Compound,Potency [1],Potency [2],Potency [3],Potency [4],Potency [5],Potency [6],Potency [7],Potency [8],Potency [9],Potency (Aromatase (Homo sapiens)),Potency [10],Potency [11],Potency [12],Potency [13],Potency [14],Potency [15],Potency [16],Potency [17],Potency [18],Potency [19]
CN(C)c1nc(=O)n(C2CCCCC2)c(=O)n1C,inactive,inactive,inactive,inactive,inactive,inactive,inactive,inactive,inactive,inactive,inactive,inactive,inactive,inactive,inactive,inactive,inactive,inactive,inactive,inactive
O=NN1CCOCC1,inactive,inactive,inactive,inactive,inactive,inactive,inactive,inactive,inactive,inactive,inactive,inactive,inactive,inactive,inactive,–,inactive,–,inactive,inactive
ClC(Cl)(Cl)c1ccccc1,inactive,inactive,inactive,inactive,inactive,inactive,inactive,inactive,inactive,inactive,inactive,inactive,inactive,–,–,–,inactive,inactive,inactive,inactive
N#Cc1cccnc1,inactive,inactive,inactive,inactive,inactive,inactive,inactive,inactive,inactive,inactive,inactive,inactive,inactive,inactive,inactive,inactive,inactive,inactive,inactive,inactive
ClC(Cl)=C(Cl)C(Cl)=C(Cl)Cl,inactive,inactive,inactive,inactive,inactive,inactive,inactive,inactive,inactive,inactive,inactive,inactive,inactive,inactive,inactive,inactive,inactive,–,inactive,inactive
CC1=C(C(=O)Nc2ccccc2)SCCO1,inactive,inactive,inactive,inactive,inactive,inactive,31.1 µM (active) and 27.3 µM (active),–,inactive,inactive,inactive,27.8 µM (active) and 24.3 µM (active),inactive,–,inactive,inactive,inactive,inactive,inactive,inactive
c1ccc2c(c1)Nc1ccccc1S2,inactive,inactive,inactive,inactive,inactive,inactive,26.6 µM (active) and 38.6 µM (active),inactive,inactive,inactive,inactive,–,inactive,inactive,inactive,–,inactive,–,inactive,inactive
Cc1cccc(N=Nc2ccc(N(C)C)cc2)c1,inactive,inactive,inactive,inactive,inactive,inactive,139 nM (active) and 864 nM (active),–,31.2 µM (active) and 27.3 µM (active),inactive,–,13.9 µM (active) and 9.69 µM (active),–,–,–,inactive,–,inactive,inactive,–
CCC1(c2ccc(N)cc2)CCC(=O)NC1=O (stereo not drawn),inactive,inactive,inactive,inactive,inactive,inactive,inactive,inactive,inactive,–,inactive,inactive,inactive,inactive,inactive,inactive,–,–,inactive,inactive
C=C(C)C#N,inactive,inactive,inactive,inactive,inactive,inactive,inactive,inactive,inactive,inactive,inactive,inactive,inactive,–,–,inactive,inactive,inactive,inactive,inactive
CC(C)COC(=O)c1ccccc1C(=O)OCC(C)C,inactive,inactive,inactive,inactive,inactive,13.8 nM [inconclusive] (active) and inactive,21.7 µM (active),inactive,inactive,inactive,inactive,inactive,inactive,–,inactive,inactive,inactive,inactive,inactive,inactive
COc1ccc(O)c(C(C)(C)C)c1,inactive,inactive,inactive,inactive,inactive,inactive,inactive,inactive,inactive,inactive,inactive,inactive,inactive,inactive,inactive,–,–,inactive,inactive,inactive
O=[N+]([O-])/N=C1\NCCN1Cc1ccc(Cl)nc1,inactive,inactive,inactive,inactive,inactive,inactive,inactive,inactive,inactive,inactive,inactive,–,inactive,inactive,inactive,inactive,inactive,inactive,inactive,inactive

# — PubChem BioAssay (Tox21)
